HT1080 IDH1KD tx: kills HT-1080 cells with IDH1 knockdown | 360,000 tested, 2% active | HT-1080 IDH1 knockdown viability, ATP luminescence, 48 h | Potency, µM (titrated, usually from 46.1 µM), for inactives: at the top dose activity, negative = toxicity, actives largely listed as cytotoxic;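 further: potency means the concentration at half of the fitted maximal effect; 0% = DMSO wells and -100% = cell-free medium wells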
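HT-1080-IDH1KD cells (IDH1 knocked down), 750/well in RPMI with 5% FBS, treated with compound 48 h at 37 degrees C. Viability by CellTiter-Glo luminescence, normalised to DMSO and no-cell wells; concentration-response curves classed.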
TDP1 cell noCPT: qHTS for Inhibitors of human tyrosyl-DNA phosphodiesterase 1 (TDP1): qHTS in cells in absence of CPT | DT40 Tdp1-/- hTDP1 cells, no CPT, ATP luminescence, 48 h | Potency, µM (titrated, usually from 46.2 µM), for the others: at the top dose activity change, negative = growth inhibition, usual class: inhibitors | 420,000 tested, 15% active; further: potency means the concentration at half of the fitted maximal effect; nearly all actives have a fitted effect of over 55% in size
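Luminescent ATP content (CellTiter-Glo) served as the growth readout. Knockout chicken DT40 cells expressing human TDP1 were exposed to compounds without camptothecin for a minimum 48 hr at 37 °C.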
DT40 TDP1 CPT: growth inhibition of DT40 Tdp1-/-;hTDP1 cells with camptothecin (screen for TDP1 inhibitors); chicken DT40 Tdp1-/-;hTDP1 cells + 20 nM CPT, ATP luminescence, 48 h; Potency, µM (doses to about 46.2 µM), for inactives: at the top dose activity change, negative = growth inhibition, actives largely listed as inhibitors; 420,000 tested, 12% active; AID 686979; further: potency means the concentration at half of the fitted maximal effect; nearly all actives have a fitted effect of over 55% in size
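Chicken DT40 Tdp1-/- cells stably complemented with human TDP1 were seeded at 400 cells/well in medium containing 20 nM camptothecin, exposed to pin-transferred compounds, and grown at 37 °C for at least 48 hr. Viability was read as ATP luminescence.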
HT1080NT lethal: kills 2HG-producing HT-1080-NT fibrosarcoma cells; Potency, µM (doses to about 46.1 µM), for inactives: top-dose activity, negative = less viability, actives largely listed as cytotoxic; HT-1080-NT fibrosarcoma viability, CellTiter-Glo ATP luminescence, 48 h; 360,000 tested, 1.6% active;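 further: NT is the 2HG producing partner of a matched IDH1 knockdown line; potency means the concentration at half of the fitted maximal effect; 0% = DMSO-treated cells and -100% = media-only wells without cells; nearly all actives have a fitted effect of over 55% in size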
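Luminescent CellTiter-Glo readout after 48 hours of compound exposure at 37 degrees C defined viability of HT-1080-NT cells. Activity was normalized to DMSO wells and cell-free media wells; concentration-response curves were fitted and assigned curve classes.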
IL1B secr inh: inhibitors of inflammasome signaling (IL-1 beta secretion) | activity change, % at 57.5 µM | 360,000 tested, 4.7% active | THP-1 LPS/ATP IL-1B secretion, AlphaLISA, 16 h; active compounds read low; in the data active means activity change below about -50%; inconclusive means mostly about -30% to -49%
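THP-1 cells pretreated 1 hr with compounds (up to 57.5 uM final), then stimulated with LPS (250 ng/mL final) plus ATP (1.25 mM final); secreted IL-1B measured by AlphaLISA after 16 hr, decreased signal indicating inhibition.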
Active calls of the source: *; ? = inconclusive; . = not tested or not shown; [ ] = another dose, or the depositor's remark. This is a sample that favours compounds with a hit; in the whole collection about 19% have one here. Unless noted, the call rests on the fitted dose curve; in most records, active means well fitted curve in the direction sought with a large enough effect; inconclusive means small, poorly fitted or top-dose-only effect, or another doubt; inactive means no such curve, though single readings can be large; an effect the other way counts as inactive or inconclusive. Unless noted, on the % scale 0 is the no-effect control and ±100 the full control effect.

SMILES	HT1080 IDH1KD tx	TDP1 cell noCPT	DT40 TDP1 CPT	HT1080NT lethal	IL1B secr inh
COc1ccc(C2=NN(C(=O)CCC(=O)O)C(c3ccccc3)C2)cc1 (configuration not stated)	-1%	15%	-4%	8%	12
N/C(=N\N=C\c1cccs1)SC1CC(=O)N(c2ccc(Br)cc2)C1=O (configuration not stated)	?	?	0%	-16%	1
CCOC(=O)N1CCc2c(sc3c2c(=O)n(Cc2ccccc2)c(=O)n3CC(=O)NCCOC)C1	-1%	24%	-24%	9%	10
Cc1noc(C)c1S(=O)(=O)N1CCN(c2ccccc2Cl)CC1	-4%	?	-25%	-7%	1
CCn1c(=O)c(CCC(=O)NCCN2CCOCC2)c(C)c2c(C)nn(-c3ccccc3)c21	9%	?	21µM*	-2%	-15
OCCN(CCO)CC(O)CN1c2ccccc2Sc2ccccc21 (configuration not stated)	-5%	-14%	-15%	-8%	-19
CN(C)CCCN(C(=O)c1ccc(S(=O)(=O)N(C)Cc2ccccc2)cc1)c1nc2c(F)cccc2s1	-27%	-7%	?	?	-96*
CCCCn1c(=O)c2c(O)cc(=O)oc2c2ccccc21	7%	?	-2%	1%	42
CC1CCCC(C)N1C(=O)Cc1ccccc1 (configuration not stated)	45%	-16%	5%	-1%	4
C/C(=C\C(=O)c1ccc(C)cc1)Nc1cccc(O)c1	-25%	?	18µM*	-19%	-2
CCNc1nc(SCCOc2ccc(Br)cc2)nc(N(C)C)n1	-6%	15µM*	?	0%	6
Cc1ccc(NC(=O)CSc2nnc(Cc3csc(C)n3)o2)cc1	1%	?	0%	-7%	18
Clc1ccc(-n2ncc3c(NC4CCCC4)ncnc32)cc1	.	16µM*	16µM*	.	.
CCn1c(SCC(=O)N2c3ccccc3Sc3ccccc32)nc2c1c(=O)n(C)c(=O)n2C	-7%	?	?	10%	19
O=C(OCc1c(-c2ccccc2)ncc2ccccc12)c1ccc(Cl)cc1Cl	0%	?	?	0%	21
COC(=O)[C@@]1(Cc2ccc(OC)cc2)[C@@H]2C(=CC(=O)[C@H]2CC(=O)C(=O)N2CCCC2)CN1C(=O)c1ccccc1	21µM*	16µM*	?	?	-76*
Clc1ccccc1-c1nc(NC2CCNCC2)c2ccccc2n1	.	26µM*	10µM*	.	.
COc1ccc(OC)c(NS(=O)(=O)c2ccc(N3CCCC3=O)cc2)c1	0.52µM*	0.37µM*	0.52µM*	0.52µM*	63
CC1CCN(Cc2c(O)ccc3c(=O)c(-c4nc5ccccc5s4)c(N)oc23)CC1	-6%	?	?	-1%	41
Cc1cc(C)c(NC(=O)CS(=O)CC(=O)Nc2ccc(N3CCOCC3)cc2)c(C)c1 (configuration not stated)	-1%	-13%	2%	5%	18
OC1c2cc(Br)ccc2N=C2CCCCCN21 (configuration not stated)	1%	16µM*	?	0%	28
COc1ccc(CC(=O)Nc2cccc(/C(C)=N/NC(=O)C3(C)CC3(Br)Br)c2)cc1 (configuration not stated)	-15%	?	16µM*	4%	26
COc1cccc(-c2nc(Oc3cccc(C)c3C)c3ccccc3n2)c1O	13%	?	-30%	9%	22
COc1cc2c(C=O)c3c4c(cc(OC)c(OC)c4c2cc1OC)CCN3C	.	12µM*	12µM*	.	.
CN(C)c1cccc(C(=O)Nc2nc3ccc(S(=O)(=O)N4CCCC4)cc3s2)c1	.	8.2µM*	6.5µM*	.	.
SMILES	HT1080 IDH1KD tx	TDP1 cell noCPT	DT40 TDP1 CPT	HT1080NT lethal	IL1B secr inh
CC(=O)Nc1ccc(-c2csc(Nc3ccccn3)n2)cc1	-2%	-25%	?	1%	-1
Cn1c(=O)c2c(nc(N3CCCCC3)n2CC(O)COc2ccccc2)n(C)c1=O (configuration not stated)	2%	16µM*	?	2%	13
Cc1ccc(-c2csc(-c3c[nH]c4ccccc34)n2)c(C)c1	18µM*	?	?	?	14
CCn1cc(C(=O)N2CCN(c3cccc(Cl)c3)CC2)c2cc(OC)c(OC)cc2c1=O	?	23µM*	16µM*	?	-2
CN(CC(=O)Nc1ccccc1Br)C(=O)c1cccn1C	11%	-13%	-19%	0%	11
O=C(O)C1C2C=CC(C2)C1C(=O)NCc1ccc(Cl)c(Cl)c1 (configuration not stated)	-2%	-4%	15µM*	-1%	26
COc1cc2c(cc1OC)[C@H](C)N(C(=O)COc1ccccc1)CC2	7%	-21%	-29%	6%	6
COc1cc(OC)cc(-c2nnc(NC(=O)Cc3ccc(F)cc3)o2)c1	-4%	2.6µM*	1.5µM*	-13%	13
COc1ccc(CNC(=O)C2CCN(S(=O)(=O)c3ccccc3)CC2)cc1	0%	-2%	-1%	0%	-4
COc1ccc2c(c1)c1c(c(=O)n(-c3ccc(F)c(Cl)c3)c(=O)n1CC(N)=O)n2C	.	-9%	-23%	.	.
Cc1cccc(NC(=O)CSc2nnc(-c3ccco3)c(-c3ccco3)n2)c1	-8%	18µM*	?	-5%	-94*
O=C(/C=C/Nc1ccc(Br)cc1F)c1ccccc1	?	-28%	-23%	?	-3
Cc1ccc(N(CC(=O)NCCc2ccc(Cl)cc2)S(=O)(=O)c2c(C)noc2C)cc1	-5%	15µM*	23µM*	0%	-2
CN(C)S(=O)(=O)c1cccc(NC(=O)c2cccc(S(=O)(=O)N3CCCCCC3)c2)c1	-20%	?	?	-7%	-15
COC(=O)c1c(-c2ccccc2)c[nH]c1C	-10%	-4%	-5%	-3%	-15
O=C(Nc1ccccc1)Nc1ncc([N+](=O)[O-])s1	9.2µM*	4.6µM*	6.5µM*	9.2µM*	-87*
CC(C)COC(=O)N1CCCCC1c1cc(C(=O)Nc2ccccc2)no1 (configuration not stated)	-5%	?	18µM*	-2%	-25

High-throughput results: PubChem BioAssay, National Center for Advancing Translational Sciences (NCATS)
